The source made the active and inactive calls.
system: not listed separately; experiment: S. cerevisiae growth modulation with rapamycin, primary screen, strain BY4716, OD600, 96 h (AID 1091); conditions: higher = more signal, called active from +8 up or from −8 down; note: test concentration not given here

For `CC(C)=C1C(=O)C(c2ccccc2)=C2CN3C(=O)N(CCc4ccccc4)C(=O)[C@]3(Cc3ccccc3)[C@H]21`, the z-score was 0.867 (inactive).
In the case of `CO[C@H]1COC(=O)CC=C[C@H](C)COC(=O)[C@@H](OCc2ccccc2)C=C[C@@H]1C`, the z-score is reported as -0.993 (inactive).
For `[N-]=[N+]=NCc1ccccc1C[C@@]1(C(=O)N2CCOCC2)N=C(c2ccc(OCCCO)cc2)O[C@@H]1c1ccccc1N=[N+]=[N-]`, the z-score was 6.02 (inactive).

molecular target: Torsin-1A-interacting protein 2 (Homo sapiens) (UniProt Q8NFQ8); experiment: LULL1 binders on small-molecule microarray, primary screen, cell lysate, human LULL1 lysate, 635/667 nm fluorescence (AID 1092); conditions: hLULL1 lysate binding, 635 nm fluorescence, higher = more signal;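 note: probe is lysate of COS7 cells overexpressing human LULL1; score merges per-feature 667 nm fluorescence with signal-to-noise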
Sequence (Q8NFQ8 whole entry, looked up): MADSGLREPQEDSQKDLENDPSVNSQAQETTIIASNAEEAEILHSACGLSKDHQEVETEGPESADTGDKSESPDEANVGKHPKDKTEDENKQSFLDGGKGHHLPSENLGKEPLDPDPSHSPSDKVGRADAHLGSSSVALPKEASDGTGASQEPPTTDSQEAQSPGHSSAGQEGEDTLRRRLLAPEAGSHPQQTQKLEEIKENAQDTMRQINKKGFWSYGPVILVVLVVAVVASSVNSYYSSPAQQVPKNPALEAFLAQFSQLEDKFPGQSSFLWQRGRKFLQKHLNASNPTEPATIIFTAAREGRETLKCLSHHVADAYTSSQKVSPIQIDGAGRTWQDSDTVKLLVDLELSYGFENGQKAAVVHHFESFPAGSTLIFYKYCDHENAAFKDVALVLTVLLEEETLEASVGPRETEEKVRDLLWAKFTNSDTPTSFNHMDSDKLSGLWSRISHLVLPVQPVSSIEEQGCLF

Compared with `CO[C@@H]1COC(=O)CC=C[C@@H](C)[C@H](OC)COC(=O)CC=C[C@H]1C`, `CO[C@H]1COC(=O)CC=C[C@H](C)COC(=O)[C@@H](OCc2ccccc2)C=C[C@@H]1C` is higher in composite z-score: -0.266 for the first, 0.059 for the second.

First: O=C1O[C@H](c2ccccc2)[C@H](c2ccccc2)N2[C@H]1[C@@H](C(=O)Nc1nc3ccccc3s1)[C@]1(C(=O)Nc3ccc(C#CC4(O)CCCCCC4)cc31)[C@H]2c1ccc(O)cc1
Second: O=C1O[C@H](c2ccccc2)[C@H](c2ccccc2)N2[C@H]1[C@@H](C(=O)NC[C@H](O)c1ccccc1)[C@]1(C(=O)Nc3ccc(C#CC4=CCCCC4)cc31)[C@H]2c1ccc(OCCO)cc1
The composite z-score of the first is higher: 3.08 for the first, 1.85 for the second.

First: O=C1O[C@@H](c2ccccc2)[C@@H](c2ccccc2)N2[C@@H](c3ccccc3OCCO)[C@]3(C(=O)Nc4ccc(C#CC5=CCCCC5)cc43)[C@@H](C(=O)O)[C@H]12
Second: NC(=O)NCC#Cc1ccc2c(c1)[C@]1(C(=O)N2)[C@H](C(=O)N2CCCCCCC2)[C@H]2C(=O)O[C@H](c3ccccc3)[C@H](c3ccccc3)N2[C@@H]1c1ccccc1OCCO
The composite z-score of the first is lower: 1.83 for the first, 4.33 for the second.

Compared with `O=C1O[C@@H](c2ccccc2)[C@@H](c2ccccc2)N2[C@@H](c3ccc(O)cc3)[C@]3(C(=O)Nc4ccccc43)[C@@H](C(=O)N3CCN(c4ncccn4)CC3)[C@H]12`, `COCCOC(=O)N1C(=O)[C@@]2(c3cc(C#CCC(C(=O)OC)C(=O)OC)ccc31)[C@H](C(=O)N1CCN(c3ncccn3)CC1)[C@H]1C(=O)O[C@H](c3ccccc3)[C@H](c3ccccc3)N1[C@@H]2c1ccc(O)cc1` is lower in composite z-score: 2.71 for the first, 2.23 for the second.

Going from `C[N+](C)(C)CCCCNC(=O)[C@@H]1C[C@@H]2C(=O)N3CCC[C@H]3C(=O)N2[C@@H]1c1cccc(OCCO)c1` to `CC(C)N1CC=CC23O[C@@H]4/C=C\CCCOC(=O)C4[C@H]2C(=O)N(CCCCCO)[C@@H]3C1=O` (some centres undefined), the composite z-score falls from 0.381 to -0.467.

Going from `C=CC[C@@]1(C(=O)N2CCOCC2)N=C(c2ccc(OCCCO)cc2)O[C@@H]1c1ccccc1` to `[N-]=[N+]=NCc1ccccc1C[C@@]1(C(=O)N2CCOCC2)N=C(c2ccc(OCCCO)cc2)O[C@@H]1c1ccccc1N=[N+]=[N-]`, the composite z-score rises from 2.71 to 3.16.

Compared with `CCC#CCN(Cc1ccccc1Br)[C@H](/C=C/c1ccccc1)[C@@H](O)Cc1ccccc1`, `CC(C)=C1C(=O)C(c2ccccc2)=C2CN3C(=O)N(CCc4ccccc4)C(=O)[C@]3(Cc3ccccc3)[C@H]21` is lower in composite z-score: 1.22 for the first, 1.15 for the second.

Going from `O=C(NCc1ccccc1)c1ccc(Br)cc1[N+](=O)[O-]` to `O=[N+]([O-])c1ccc(C[n+]2ccc3ccc(O)cc3c2)o1`, the composite z-score rises from 0.715 to 0.803.

Compared with `O=C1OCC=C[C@H]2OC34C=CCN(Cc5ccccc5)C(=O)[C@H]3N(CCO)C(=O)[C@@H]4[C@@H]12` (some centres undefined), `CC1CC/C=C\[C@H]2OC34C=CCN(Cn5nnc6ccccc65)C(=O)[C@H]3N(C(C)CO)C(=O)[C@@H]4C2C(=O)O1` (some centres undefined) is higher in composite z-score: 2.08 for the first, 2.22 for the second.

Going from `COc1ccc(-c2ccccc2[C@@H]2N[C@H](C(=O)O)CC[C@H]2C)cc1` to `COc1ccc([Si](C)(C)[C@H]2[C@H](CC(=O)N(CCO)Cc3ccccc3)O[C@@]3(C(=O)N(C)c4ccccc43)[C@@H]2C)cc1`, the composite z-score rises from 0.47 to 1.93.

Compared with `CCOC(=O)C[C@H]1[C@H](OC(=O)c2cc3ccccc3oc2=O)[C@@H](NC(=O)C2CCCCC2)c2cc(OCCCO)ccc2N1C(=O)c1ccc2ccccc2n1`, `C=CCNC(=O)[C@@H]1[C@H]2C(=O)O[C@H](c3ccccc3)[C@H](c3ccccc3)N2[C@H](c2ccc(OCCO)cc2)[C@@]12C(=O)N(C(=O)OCCOC)c1ccc(C#CC3(O)CCCCCC3)cc12` is higher in composite z-score: 1.17 for the first, 1.6 for the second.

First: Cc1ccc(N2C(=O)c3ccccc3[C@@H](C(=O)NCc3ccccc3)[C@@H]2c2ccc(CO)cc2)nc1
Second: CCOC(=O)C1=CC[C@@H](c2ccc(-c3ccc(OCc4ccccc4)cc3)c(OC)c2)N(S(=O)(=O)c2ccc(C)cc2)[C@H]1c1ccccc1
The composite z-score of the first is lower: 1.39 for the first, 2.93 for the second.

First: COC(=O)C(CC#Cc1ccc2c(c1)[C@]1(C(=O)N2)[C@H](C(=O)N2CCCCCCC2)[C@H]2C(=O)O[C@H](c3ccccc3)[C@H](c3ccccc3)N2[C@@H]1c1ccc(O)cc1)C(=O)OC
Second: COCCOC(=O)N1C(=O)[C@@]2(c3cc(C#CCNC(N)=O)ccc31)[C@H](c1ccc(OCCO)cc1)N1[C@H](c3ccccc3)[C@H](c3ccccc3)OC(=O)[C@H]1[C@@H]2C(=O)N1CCCCCCC1
The composite z-score of the first is lower: -0.573 for the first, 0.789 for the second.

Going from `COc1ccc([Si](C)(C)[C@@H]2[C@@H](CCO)O[C@]3(C(=O)N(Cc4ccc(NC(=O)[C@H](C)O)cc4)c4ccccc43)[C@H]2C)cc1` to `COC(=O)[C@@]1(Cc2ccc(OC)cc2)[C@H]2c3cc(C(=O)N(C)C)n(Cc4ccc(C)c(F)c4F)c3C[C@H]2CN1C(=O)c1ccccc1`, the composite z-score rises from 2.42 to 2.84.

Going from `CO[C@H]1COC(=O)[C@H](CCSC)NC(=O)CC=C[C@@H](C)COC(=O)[C@@H](OCc2ccccc2)C=C[C@@H]1C` to `CCOC(=O)[C@H]1C/C=C/C[C@H](C(=O)OCC)C(=O)O[C@H]2[C@@H](OC)O[C@H](CO)[C@@H](OC(=O)Nc3ccc(Br)cc3)[C@@H]2OC1=O`, the composite z-score rises from -0.84 to 2.93.

Compared with `C=CCOC(=O)[C@@H]1[C@H]2C(=O)O[C@H](c3ccccc3)[C@H](c3ccccc3)N2[C@H](c2ccc(OCCOC(=O)[C@H]3C[C@H]4C(=O)N[C@@H](CCCCNC(C)=O)C(=O)N4[C@H]3c3ccc(O)cc3)cc2)[C@@]12C(=O)Nc1ccc(I)cc12`, `COCCOC(=O)N1C(=O)[C@@]2(c3cc(C#CC4=CCCCC4)ccc31)[C@H](C(=O)NC[C@H](O)c1ccccc1)[C@H]1C(=O)O[C@H](c3ccccc3)[C@H](c3ccccc3)N1[C@@H]2c1ccccc1OCCO` is higher in composite z-score: 1.39 for the first, 1.91 for the second.

First: CCCC=C(CCC)[C@@H](NS(=O)(=O)c1ccc(-c2ccccc2)cc1)c1ccc(C(=O)OC)cc1
Second: C=C[C@H](OC)[C@@H](OC(=O)Nc1ccc(SC)cc1)c1ccc(O)c(F)c1
The composite z-score of the first is lower: 1.76 for the first, 2.96 for the second.

Going from `CN(C)c1ccc(C(O)C2C=CC3C(=O)NC(=O)C3N2Nc2ccc(Cl)cc2Cl)cc1` (centres undefined) to `COCCOC(=O)N1C(=O)[C@@]2(c3ccccc31)[C@H](C(=O)N1CCc3cc(OC)c(OC)cc3C1)[C@H]1C(=O)O[C@H](c3ccccc3)[C@H](c3ccccc3)N1[C@@H]2c1ccccc1OCCO`, the composite z-score falls from 2.58 to 2.14.
